Data from PubChem BioAssay (NCI).
Compounds without any hit were thinned out: in the full panel of roughly 79,000, 15% have a hit. Unmarked numbers belong to inactive results. The source made the active and inactive calls. Rule as the data show it: active = growth inhibition above about 70%; inactive = the rest.

Assays:
[1] = NCI Yeast Anticancer Drug Screen. Data for the rad50 strain (AID 155);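 also: 0% = growth of vehicle-only cultures of the same strain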; conditions: S. cerevisiae rad50 strain growth inhibition, active compounds read high
Procedure, shortened: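 Cells are treated with compound, grown, and their growth is then scored against vehicle-only cultures of the same repair-deficient yeast strain.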

[2] = NCI Yeast Anticancer Drug Screen. Data for the mec2-1 strain (AID 157); conditions: S. cerevisiae mec2-1 strain, active compounds read high
Procedure, shortened: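 Each compound was tested on mec2-1 yeast, a strain altered in DNA damage repair or cell cycle control. Growth inhibition is reported relative to vehicle.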

[3] = NCI Yeast Anticancer Drug Screen. Data for the sgs1 mgt1 strain (AID 161);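 also: 0% = growth of cultures given vehicle only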; conditions: S. cerevisiae sgs1 mgt1 strain, active compounds read high
Procedure, shortened: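 Test agents were incubated with a DNA-repair-mutant yeast strain. Growth was then read and compared against vehicle-treated controls.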

[4] = NCI Yeast Anticancer Drug Screen. Data for the cln2 rad14 strain (AID 165);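 also: 0% = growth equal to vehicle treated cultures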; conditions: S. cerevisiae cln2 rad14 strain, active compounds read high
Procedure, shortened: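 Test compounds were added to cln2 rad14 yeast cultures; inhibition of growth was then determined by comparison with vehicle treatment.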

[5] = NCI Yeast Anticancer Drug Screen. Data for the bub3 strain (AID 167); conditions: S. cerevisiae bub3 mutant strain, active compounds read high
Procedure, shortened: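 Part of a panel of yeast mutants defective in DNA damage repair or cell cycle regulation. Each strain is grown with compound, and inhibition is calculated relative to solvent-treated cultures.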

[6] = NCI Yeast Anticancer Drug Screen. Data for the mlh1 rad18 strain (AID 175); conditions: S. cerevisiae mlh1 rad18 strain growth inhibition, active compounds read high
Procedure, shortened: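 Inhibition values reflect reduced growth of mutant yeast versus vehicle-treated controls following compound exposure; the mutations affect DNA damage repair.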

[7] = at 5.0 µM (retest, dose inferred, filed as 0.5)
[8] = at 50.0 µM (retest, dose inferred, filed as 5.0)

Row | Structure (SMILES) | growth inhibition [1, 7] | growth inhibition [1, 8] | growth inhibition ([1]; at 50.0 µM) | growth inhibition [2, 7] | growth inhibition [2, 8] | growth inhibition ([2]; at 50.0 µM) | growth inhibition [3, 7] | growth inhibition [3, 8] | growth inhibition ([3]; at 50.0 µM) | growth inhibition [4, 7] | growth inhibition [4, 8] | growth inhibition ([4]; at 50.0 µM) | growth inhibition [5, 7] | growth inhibition [5, 8] | growth inhibition ([5]; at 50.0 µM) | growth inhibition [6, 7] | growth inhibition [6, 8] | growth inhibition ([6]; at 50.0 µM)
1 | CC1(C)C(c2ccccc2)=Nc2ccccc21 | 0% | 36% | 34.1% | 3% | 89% (active) | 92.6% (active) | -13% | 61% | 32.5% | -2% | 62% | 38% | 9% | 94% (active) | 96.7% (active) | -5% | 46% | 86.2% (active)
2 | CCCCCCCc1c(Cl)nc(Cl)nc1Cl | 11% | 92% (active) | 78.3% (active) | 12% | 97% (active) | 88.3% (active) | 3% | 96% (active) | 87% (active) | 11% | 78% (active) | 46% | 4% | 99% (active) | 76.2% (active) | 16% | 96% (active) | –
3 | CC(NNC(=S)N1CCN(c2ccccn2)CC1)c1nccc2ccccc12 (stereo unspecified) | 26% | 98% (active) | 69.1% | 51% | 98% (active) | 22.1% | 58% | 99% (active) | 1.8% | 63% | 98% (active) | 8.35% | 83% (active) | 99% (active) | 6.2% | 49% | 98% (active) | –
4 | CN(C)CCNc1ccc(CO)c2oc3ccc(O)cc3c(=O)c12 | 17% | 41% | 26.5% | 13% | 41% | 59.9% | 13% | 36% | 9.95% | 22% | 28% | -14.1% | 15% | 66% | 49% | 21% | 63% | –
5 | Cc1cc(NCCCCCCCNc2cc(C)nc3cc([N+](=O)[O-])ccc23)c2ccc([N+](=O)[O-])cc2n1 | 1% | 87% (active) | 68.5% | 15% | 83% (active) | 77% (active) | 5% | 90% (active) | 72.2% (active) | 14% | 70% (active) | 57.8% | 1% | 83% (active) | 73.1% (active) | 5% | 88% (active) | –
6 | Cc1nc2c(ccc3[nH]c4ccccc4c32)s1 | 7% | 99% (active) | 90.8% (active) | 9% | 99% (active) | 92.5% (active) | 16% | 99% (active) | 91% (active) | -16% | 99% (active) | 91% (active) | 8% | 99% (active) | 91.8% (active) | 10% | 99% (active) | 89.9% (active)
7 | COc1cccc2c1C(=O)c1c(O)c3c(c(O)c1C2=O)C[C@@](O)(C(C)=O)C[C@@H]3OC1CC(N(C)C)C(O)C(C)O1 (stereo partly specified) | 98% (active) | 98% (active) | 86.5% (active) | 98% (active) | 98% (active) | 90.3% (active) | 99% (active) | 99% (active) | 90.8% (active) | 96% (active) | 97% (active) | 90.2% (active) | 99% (active) | 99% (active) | 88% (active) | 97% (active) | 97% (active) | –
8 | Nc1nc(N)c2c(Cl)c(CNc3ccc(Cl)c(Cl)c3)ccc2n1 | 82% (active) | 98% (active) | 88.1% (active) | 97% (active) | 98% (active) | 91% (active) | 81% (active) | 98% (active) | 90.8% (active) | 46% | 98% (active) | 89.9% (active) | 74% (active) | 98% (active) | 89.7% (active) | 75% (active) | 98% (active) | –
9 | COc1cc2c(c(OC)c1OC)-c1ccc(SC)c(=O)cc1C(NC(=O)c1ccccc1)CC2 (stereo unspecified) | -9% | 65% | 79.8% (active) | -20% | 61% | 86.9% (active) | 5% | 81% (active) | 83.5% (active) | 11% | 48% | 52.9% | -29% | 63% | 78.5% (active) | -6% | 70% (active) | –
10 | CCN1CCC(O)(c2ccc(Oc3ccccc3)cc2)C(C(=O)c2ccc(Oc3ccccc3)cc2)C1 (stereo unspecified) | 25% | 19% | 32.9% | -10% | -8% | 22.5% | 23% | 28% | -21.9% | 18% | 35% | 0.95% | 14% | 38% | -23.9% | 18% | 40% | –
11 | CCCCCCCCCCNC1CC(OC2CC(O)(C(O)CO)Cc3c(O)c4c(c(O)c32)C(=O)c2c(OC)cccc2C4=O)OC(C)C1O (stereo unspecified) | 96% (active) | 97% (active) | 85.8% (active) | 99% (active) | 98% (active) | 89.7% (active) | 95% (active) | 98% (active) | 90.2% (active) | 80% (active) | 96% (active) | 88.2% (active) | 49% | 97% (active) | 87.8% (active) | 99% (active) | 96% (active) | –
12 | CC1(O)Cc2c(O)c3c(c(O)c2CC1O)C(=O)C=CC3=O (stereo unspecified) | 9% | 51% | 72.2% (active) | 6% | 46% | 69.2% | 4% | 43% | 26.5% | 7% | 37% | 14.9% | 1% | 56% | 24.2% | 9% | 70% (active) | –
13 | CS(=O)(=O)OCCN(CCOS(C)(=O)=O)c1ccc(C=Nc2ccc(-c3csc(Cc4ccccc4)n3)cc2)c(Cl)c1 | 16% | 95% (active) | 71.2% (active) | 7% | 93% (active) | 76.6% (active) | -22% | 83% (active) | 71% (active) | 7% | 85% (active) | 77% (active) | -35% | 78% (active) | 76% (active) | 15% | 94% (active) | –
14 | CCN(CC)c1ccc(C(=C2C=CC(=[N+](CC)CC)C=C2)c2ccc(N(CC)CC)cc2)cc1 | 97% (active) | 91% (active) | 67.5% | 98% (active) | 92% (active) | 73% (active) | 98% (active) | 92% (active) | 77.5% (active) | 97% (active) | 91% (active) | 76% (active) | 98% (active) | 90% (active) | 74.6% (active) | 97% (active) | 90% (active) | –
15 | CN(C)c1nc(N)c(C#N)c(C#N)c1C#N | 21% | 62% | 69.6% | 21% | 44% | 88.2% (active) | 11% | 61% | 80.8% (active) | 27% | 45% | 53.9% | 9% | 79% (active) | 88.5% (active) | 26% | 85% (active) | –
16 | CC1OC(OC2CC(O)(C(=O)CO)Cc3c(O)c4c(c(O)c32)C(=O)c2ccccc2C4=O)CC(N)C1O (stereo unspecified) | 87% (active) | 96% (active) | 87.8% (active) | 62% | 95% (active) | 91.1% (active) | 86% (active) | 97% (active) | 89.5% (active) | 57% | 95% (active) | 87.3% (active) | 56% | 96% (active) | 89.1% (active) | 77% (active) | 94% (active) | –
17 | O=C1C(Cl)=C(N2CCN(C3=C(Cl)C(=O)c4ccccc4C3=O)CC2)C(=O)c2ccccc21 | 26% | 98% (active) | 84.4% (active) | 8% | 99% (active) | 87.8% (active) | 44% | 99% (active) | 88.7% (active) | 14% | 98% (active) | 87.8% (active) | 39% | 98% (active) | 87.9% (active) | 26% | 98% (active) | –
18 | Cc1nc2c(nc1C)C(=O)c1ccccc1C2=O | 19% | 98% (active) | 85.9% (active) | 14% | 99% (active) | 82.4% (active) | 22% | 97% (active) | 71.4% (active) | 11% | 91% (active) | 31.9% | 30% | 99% (active) | 67.3% | 27% | 99% (active) | –
19 | O=C1OC(c2cccnc2)OC(c2ccccc2)=C1C(=O)c1ccccc1 (stereo unspecified) | 5% | 99% (active) | 99.4% (active) | 23% | 99% (active) | 99.5% (active) | 4% | 98% (active) | 99.5% (active) | 12% | 99% (active) | 98.7% (active) | -4% | 99% (active) | 98.8% (active) | 33% | 99% (active) | 99.2% (active)
